The supplement of paper PMC13380429
A number with no mark means an inactive call.

Tested on: Vero E6 infected with SARS-CoV-2
Assay: inhibition of SARS-CoV-2 cytopathic effect; higher = more antiviral protection, active = above 15
Settings: 48 h

| Compound | inhibition of SARS-CoV-2 cytopathic effect (1 nM) [%] | inhibition of SARS-CoV-2 cytopathic effect (8.33 nM) [%] | inhibition of SARS-CoV-2 cytopathic effect (100 nM) [%] | inhibition of SARS-CoV-2 cytopathic effect (833.33 nM) [%] | inhibition of SARS-CoV-2 cytopathic effect (10000 nM) |
| --- | --- | --- | --- | --- | --- |
| O=c1cccc2n1C[C@@H]1CNC[C@H]2C1 [cytisine] | 1.86 | 0.43 | -2.65 | -1.32 | -2.16% |
| CC[C@H]1OC(=O)[C@H](C)[C@@H](O[C@H]2C[C@@](C)(OC)[C@@H](O)[C@H](C)O2)[C@H](C)[C@@H](O[C@@H]2O[C@H](C)C[C@H](N(C)C)[C@H]2O)[C@](C)(O)C[C@@H](C)CN(C)[C@H](C)[C@@H](O)[C@]1(C)O [azithromycin] | 0.31 | 1.86 | 2 | 0.56 | 0.92% |
| Cc1ccc(/C=C2/C(=O)C3(C)CCC2C3(C)C)cc1 (stereo not given) [3-(4-methylbenzylidene)camphor] | 0.22 | 0.95 | 2.26 | 0.01 | 0.05% |
| Cc1ccc(Oc2ccccc2-c2csc(N=C3NCCCN3)n2)c(C)c1 [abafungin] | 2.5 | 1.5 | 1.28 | -1.03 | -6.36% |
| CC(=O)Oc1cc(C(F)(F)F)ccc1C(=O)O [triflusal] | -0.9 | -0.53 | -1.38 | 0.3 | 4.74% |
| Oc1noc2c1CCNC2 [gaboxadol] | -0.68 | 2.6 | 1.13 | 0.58 | -2.2% |
| Clc1ccc2c(N3CCN(CCCN4CCN(c5ccnc6cc(Cl)ccc56)CC4)CC3)ccnc2c1 [piperaquine-phosphate] | -0.04 | 1.25 | -0.14 | -1.37 | -2.6% |
| COc1cc2c(cc1OC)-c1c(C)c3ccc(OC)c(OC)c3c[n+]1CC2 [dehydrocorydaline] | -0.53 | 0.34 | -1 | -1.37 | 0.05% |
| COc1cccc(N2CCN(C3=Nc4c(F)cccc4[C@H](CC(=O)O)N3c3cc(C(F)(F)F)ccc3OC)CC2)c1 [letermovir] | -1.18 | 0.62 | 0.16 | 0.96 | 1.82% |
| COc1cc(NC(=O)c2ccc(-c3ccc(Cl)cc3)o2)cc(OC)c1 | 1.92 | 0.3 | 0.76 | 0.19 | 0.71% |
| COc1ccc(CCNCc2ccc(OCc3ccc(Cl)nc3)c(OC)c2)cc1OC | -1.43 | 0.63 | -0.05 | -1.6 | -2.68% |
| Cc1nnc2n1-c1sc(CCC(=O)N3CCOCC3)cc1C(c1ccccc1Cl)=NC2 [apafant] | 2.67 | -1.44 | 0.93 | 1.94 | 29% (active) |
| CCC[C@H](N[C@H]1CCc2cc(F)cc(F)c2C1)C(=O)Nc1cn(C(C)(C)CNCC(C)(C)C)cn1 | 2.54 | -2.77 | -1.3 | -9.66 | -10.1% |
| C[N+]1(C)[C@@H]2C[C@@H](OC(=O)C(O)(c3cccs3)c3cccs3)C[C@H]1[C@@H]1O[C@@H]12 [tiotropium] | 0.89 | -2.54 | -2.45 | -5.08 | -3.35% |
| CC=CC1=C(C(=O)O)N2C(=O)[C@@H](NC(=O)[C@H](N)c3ccc(O)cc3)[C@H]2SC1 (mixture of isomers) [cefprozil] | -0.42 | 0.76 | 2.16 | -0.77 | 8.62% |
| CN(C)C(=O)Nc1cccc(-c2ccc(N(C)C)cc2)c1 [atglistatin] | -1.57 | -1.64 | 1.22 | 0.77 | 1.31% |
| CC(=O)NCC(=O)N1[C@@H]2CC[C@H]1c1ccc(Nc3ncc(C(F)(F)F)c(NC4CCC4)n3)cc12 | -2.51 | -1.15 | -2.99 | -4.63 | -15.4% |
| OB1OCc2cc(Cl)ccc21 | 1.12 | 2.29 | 2.68 | 2.33 | 1.07% |
| C=CC1=C(C)C2=CC3=NC(=C(CC(=O)O)C4=NC(=C(C)C4=C(O)O)C=c4[nH]c(c(C)c4CC)=CC1=N2)C(CCC(=O)O)C3C (stereo not given) [chlorophyllin] | -0.57 | -1.3 | -0.92 | -4.38 | -10.6% |

| Compound | inhibition of SARS-CoV-2 cytopathic effect (1 nM) [%] | inhibition of SARS-CoV-2 cytopathic effect (8.33 nM) [%] | inhibition of SARS-CoV-2 cytopathic effect (100 nM) [%] | inhibition of SARS-CoV-2 cytopathic effect (833.33 nM) [%] | inhibition of SARS-CoV-2 cytopathic effect (10000 nM) |
| --- | --- | --- | --- | --- | --- |
| NC(=O)c1cccc2cn(-c3ccc([C@@H]4CCCNC4)cc3)nc12 [niraparib] | -0.28 | 0.08 | -1.61 | 3.39 | 5.55% |
| Cc1nnc(NS(=O)(=O)c2ccc(N)cc2)s1 [sulfamethizole] | 3.32 | 0.33 | 0.51 | 1.2 | 3.18% |
| CC(=O)N1CCN(CCOc2ccc(C3CCN(C4=Nn5c(nnc5C(F)(F)F)CC4)CC3)cc2)CC1 | 0.09 | 1.43 | 0.26 | 1.65 | 1.88% |
| CC(C)Oc1ccc(-c2nn([C@@H](C)c3oc4ccc(F)cc4c(=O)c3-c3cccc(F)c3)c3ncnc(N)c23)cc1F | 1.54 | 2.74 | 0.14 | 0.53 | -3.52% |
| CN(C)CCC(c1ccccc1)c1ccccn1 (stereo not given) [pheniramine] | -0.78 | 3.08 | 0.29 | 2.25 | -0.28% |
| N[C@@H](C(=O)O)[C@@H](OCc1ccccc1)C(=O)O.N[C@H](C(=O)O)[C@H](OCc1ccccc1)C(=O)O | -0.96 | 0.96 | -0.27 | -0.54 | 1.19% |
| CCOC(=O)C1=C(C)NC(=S)NC1c1cccc(O)c1 (stereo not given) [monastrol] | 0.53 | -0.07 | 1.51 | 0.94 | -1.39% |
| CCN(CC)CCNC(=O)c1c(C)[nH]c(/C=C2\C(=O)Nc3ccc(F)cc32)c1C [sunitinib] | 0.55 | -1.31 | 2.08 | -2.15 | 30.3% (active) |
| O=C(Nc1ccc(S(=O)(=O)C(F)(F)F)cc1)C1=CCN(c2ncccc2C(F)(F)F)CC1 | 0.25 | -1.04 | -1.04 | -0.34 | -2.58% |
| Cc1cc(OCc2nnc(SC3CCCC3)n2-c2cccnc2)ccc1-c1ccc(S(C)(=O)=O)cc1 | -0.48 | 0.31 | 1.82 | 5.04 | -19.7% |
| O=[N+]([O-])O[C@@H]1CO[C@H]2[C@@H]1OC[C@@H]2O [isosorbide-mononitrate] | -2.43 | -1.06 | -1.7 | 2.64 | 1.45% |
| CC(COc1ccccc1)N(CCCl)Cc1ccccc1 (stereo not given) [phenoxybenzamine] | 2.45 | 2.51 | 1.57 | 0.91 | -0.17% |
| OC1(c2ccc(Cl)c(C(F)(F)F)c2)CCN(CCCC(c2ccc(F)cc2)c2ccc(F)cc2)CC1 [penfluridol] | -1.2 | 2.8 | 1.5 | -2.41 | 33.9% (active) |
| O=C(COP(=O)(O)O)[C@@H](O)[C@H](O)[C@H](O)COP(=O)(O)O [fosfructose] | -6.09 | -3.73 | -0.5 | 1.38 | -1.68% |
| Cc1c(OCC(F)(F)F)ccnc1C[S+]([O-])c1nc2ccccc2[nH]1 (stereo not given) [lansoprazole] | 3.22 | 0.73 | -0.31 | -1.96 | -1.14% |
| O=C1[O][SbH]23[O]C(=O)C([O]2)C2[O][SbH]4([O]C(=O)C([O]4)C1[O]3)[O]C2=O [antimonyl] | 0.49 | 0.38 | -2.02 | 0.19 | -10.4% |
| O=C(c1ccc(Nc2nccc(-c3cc4ccccc4s3)n2)cc1)N1CCC(N2CCCC2)CC1 | 2.48 | 3.16 | -1.73 | 2.79 | -18.6% |
| CCCCCN(C)CCC(O)(P(=O)(O)O)P(=O)(O)O [ibandronate] | 0.68 | 1.34 | 0.79 | -3.03 | -2.11% |
| NS(=O)(=O)c1cc2c(cc1Cl)NC(C1CC3C=CC1C3)NS2(=O)=O (stereo not given) [cyclothiazide] | 2.43 | 0.31 | 3.55 | -0.08 | -1.44% |
